Assay results taken from PubChem BioAssay AID1159580 (chemical genetic matrix, 2015).
The campaign covered roughly 5,500 compounds. About 2,000 (36%) were called active. Roughly 18% stayed inconclusive and do not appear here. Some of the results follow. Values without a mark were called inactive. No stated cut-off is given here; in the data, active means normalized growth mostly below about 0.91 (no sharp cut-off); inconclusive means no clear call, values can overlap the other calls; inactive means mostly above about 0.92.

Experiment: chemical genetic growth profiling, strain panel (AID 1159580);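 further: tested at 20 µM; growth read once vehicle control cultures reached saturation at 30 °C; 1 = growth at the plate median or of vehicle wells; lower values mean less growth of the strain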
Settings: growth OD

## O=[N+]([O-])c1ccc(S(=O)(=O)c2ccc(Cl)cc2)cc1O
S. cerevisiae deletion strains, locus YAL013W, strain DEP1, active compounds read low
  normalized growth: 0.82 (active)
S. cerevisiae deletion strains, locus YBR229C, strain ROT2, active compounds read low
  normalized growth: 0.766 (active)
S. cerevisiae deletion strains, locus YDL101C, strain DUN1, active compounds read low
  normalized growth: 0.715 (active)
S. cerevisiae deletion strains, locus YDL134C, strain PPH21, active compounds read low
  normalized growth: 0.938
S. cerevisiae deletion strains, locus YDR150W, strain NUM1, active compounds read low
  normalized growth: 0.811
S. cerevisiae deletion strains, locus YEL061C, strain CIN8, active compounds read low
  normalized growth: 0.924
S. cerevisiae deletion strains, locus YGR078C, strain PAC10, active compounds read low
  normalized growth: 0.81 (active)
S. cerevisiae deletion strains, locus YHR030C, strain SLT2, active compounds read low
  normalized growth: 0.954
S. cerevisiae deletion strains, locus YHR087W, strain rtc3, active compounds read low
  normalized growth: 0.692 (active)
S. cerevisiae deletion strains, locus YJR043C, strain POL32, active compounds read low
  normalized growth: 0.832 (active)
S. cerevisiae deletion strains, locus YJR075W, strain HOC1, active compounds read low
  normalized growth: 0.64 (active)
S. cerevisiae deletion strains, locus YKL190W, strain CNB1, active compounds read low
  normalized growth: 0.978
S. cerevisiae deletion strains, locus YLR039C, strain RIC1, active compounds read low
  normalized growth: 0.723 (active)
S. cerevisiae deletion strains, locus YLR058C, strain SHM2 (second series), active compounds read low
  normalized growth: 0.822 (active)
S. cerevisiae deletion strains, locus YLR085C, strain ARP6, active compounds read low
  normalized growth: 0.947
S. cerevisiae deletion strains, locus YLR262C, strain YPT6, active compounds read low
  normalized growth: 0.639 (active)
S. cerevisiae deletion strains, locus YML094W, strain GIM5, active compounds read low
  normalized growth: 0.94
S. cerevisiae deletion strains, locus YMR219W, strain ESC1, active compounds read low
  normalized growth: 0.797 (active)
S. cerevisiae deletion strains, locus YMR263W, strain SAP30, active compounds read low
  normalized growth: 0.814 (active)
S. cerevisiae deletion strains, locus YNL153C, strain GIM3, active compounds read low
  normalized growth: 0.846 (active)
S. cerevisiae deletion strains, locus YNL298W, strain CLA4 (second series), active compounds read low
  normalized growth: 0.915
S. cerevisiae deletion strains, locus YNL322C, strain KRE1, active compounds read low
  normalized growth: 0.86 (active)
S. cerevisiae deletion strains, locus YNR030W, strain Alg12, active compounds read low
  normalized growth: 0.94
S. cerevisiae deletion strains, locus YPL055C, strain LGE1, active compounds read low
  normalized growth: 0.709 (active)
S. cerevisiae deletion strains, locus YPL241C, strain CIN2, active compounds read low
  normalized growth: 0.934
S. cerevisiae deletion strains, locus YPR135W, strain CTF4, active compounds read low
  normalized growth: 0.99
S. cerevisiae strains, strain wild type, active compounds read low
  normalized growth: 0.952
